From PubChem
TDP1 cell CPT: DT40-hTDP1 cell growth loss with CPT; chicken DT40 Tdp1-/-;hTDP1 cells + 20 nM CPT, ATP luminescence, 48 h; Potency, µM (top dose mostly 46.2 µM), usual class: inhibitors; 420,000 tested, 12% active; AID 686979; note: nearly all actives have a fitted effect of over 55% in size
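Chicken DT40 Tdp1-/- cells complemented with human TDP1, 400 cells/well, exposed to compounds plus 20 nM camptothecin for at least 48 h at 37 C; viability read as ATP content by CellTiter-Glo luminescence.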
HepG2 tox: counter-screen for TGF-b inhibitors: cytotoxicity in HepG2 cells | AID 588856 | 410,000 tested, 0.76% active | HepG2 CAGA-GFP viability, ATP luminescence, 18 h | Potency, µM (top dose mostly 46.1 µM), hits mostly cytotoxic
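CellTiter-Glo luminescence gave cytotoxicity after 18 hours at 37 degrees C. The cells were HepG2 CAGA-GFP in 1% FBS DMEM, stimulated with 500 pg/mL TGF-beta after compound addition. %Activity was normalised to no-cell wells (complete cell-killing) and DMSO (no toxicity), and curves were fitted and classified.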
TGFb inhibitor: blocks TGF-b signaling; HepG2 CAGA-GFP TGF-b/SMAD3 reporter, GFP fluorescence, 18 h; TGF-beta stimulated, 500 pg/mL final; Potency, µM (series often up to 46.1 µM), most hits filed as inhibitors; 410,000 tested, 1.2% active; note: nearly all actives have a fitted effect of over 65% in size
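Smad-responsive CAGA-GFP expression was quantified in HEPG2 cells exposed to compounds and 500 pg/mL final TGF-beta for 18 h at 37 degrees C; unstimulated wells defined full inhibition.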
S2 tox: viability counter-screen for ATXN expression inhibitors; S2 cells (HEK-293 line with an ATXN2-luciferase reporter) viability, CellTiter-Fluor protease fluorescence, 24 h; AID 651635; Potency, µM (top dose mostly 56.7 µM), actives largely listed as cytotoxic; 400,000 tested, 0.49% active; note: nearly all actives have a fitted effect of over 40% in size
DT40 TDP1 no CPT: qHTS for Inhibitors of human tyrosyl-DNA phosphodiesterase 1 (TDP1): qHTS in cells in absence of CPT | DT40 Tdp1-/- hTDP1 cells, no CPT, ATP luminescence, 48 h | Potency, µM (top dose mostly 46.2 µM), hits mostly inhibitors | 420,000 tested, 15% active | AID 686978, 2013; note: nearly all actives have a fitted effect of over 55% in size
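Growth of hTDP1-complemented DT40 Tdp1-knockout cells is measured by ATP luminescence after at least 48 hr compound exposure at 37 °C, with DMSO substituting for the 20 nM CPT used in the parallel screen.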
ATXN2 expr inh: ATXN2 expression inhibition. AID 1745845. 360,000 tested, 0.72% active. Potency, µM (doses to about 57 µM), usual class: inhibitors. HEK-293 ATXN2-luciferase reporter, luminescence, 24 h; note: nearly all actives have a fitted effect of over 55% in size
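ATXN2-luciferase reporter cells (luciferase flanked by upstream and downstream ATXN2 gene portions) were treated 24 h at 37 °C with compounds at up to 57 uM. SteadyGlo luminescence gave expression; GF-AFC fluorescence gave viability.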
Of the large screens only hits and unclear results are named; the others gave an inactive call. Shown are actives, neighbours in structure and some others; about 17% of the full set was active somewhere. Calls come from the whole dose curve; as a rule, active = well fitted curve in the direction sought with a large enough effect; inconclusive = small, poorly fitted or top-dose-only effect, or another doubt; inactive = no such curve, though single readings can be large; an effect the other way counts as inactive or inconclusive.

O=C1c2[nH]c(=O)[nH]c(=O)c2CN1Cc1ccccc1	none
Cn1nnnc1Sc1ncnc2scc(-c3cccc(Br)c3)c12	TGFb inhibitor inconclusive, S2 tox 14µM, ATXN2 expr inh 8.9µM (no result: TDP1 cell CPT, DT40 TDP1 no CPT)
C=CCC1[C@H](C)[C@H]2[C@@H]3CC[C@@H](C3)[C@H]2CN1S(=O)(=O)c1ccc(C)cc1 (stereo partly drawn)	TDP1 cell CPT 18µM, TGFb inhibitor inconclusive, DT40 TDP1 no CPT inconclusive
CCCC(=O)Nc1ccc(NC(=S)NC(=O)c2ccccc2[N+](=O)[O-])cc1	TDP1 cell CPT inconclusive, DT40 TDP1 no CPT 29µM
O=C(NCc1ccccc1Cl)C(=O)NCC(c1cccs1)S(=O)(=O)c1ccccc1 (stereo not drawn)	TDP1 cell CPT 15µM, TGFb inhibitor inconclusive, DT40 TDP1 no CPT 18µM
CC(C)(C)[C@@H]1CCC(=O)N(CC[C@H](Sc2ccccc2)c2ccccc2)CC1	TDP1 cell CPT 16µM, TGFb inhibitor inconclusive, DT40 TDP1 no CPT 21µM, ATXN2 expr inh inconclusive
CCc1ccc(CN(Cc2ccco2)c2cnc(S(C)(=O)=O)nc2C(=O)Nc2ccccc2Cl)cc1	TDP1 cell CPT inconclusive, TGFb inhibitor 7.9µM, DT40 TDP1 no CPT inconclusive
Cc1ccc(NC(=O)CN2C(=O)c3ccccc3Sc3ccc(C(=O)N4CCOCC4)cc32)cc1F	TDP1 cell CPT inconclusive, DT40 TDP1 no CPT inconclusive (no result: S2 tox, ATXN2 expr inh)
Cc1cc(C)c(NC(=S)NC(=O)c2ccccc2)cc1C	TDP1 cell CPT 21µM, S2 tox inconclusive, DT40 TDP1 no CPT 8.2µM (no result: ATXN2 expr inh)
Clc1ccccc1OCCCOc1cccc2cccnc12	TDP1 cell CPT 15µM, TGFb inhibitor inconclusive, DT40 TDP1 no CPT inconclusive
C=CCn1cc(C(=O)N2CCN(C)CC2)c(=O)c2cc(S(=O)(=O)N(CC)CC)ccc21	none
COc1ccc(S(=O)(=O)N2CCOCC2)cc1NC(=O)CC(C)c1ccccc1 (stereo not drawn)	TGFb inhibitor inconclusive, DT40 TDP1 no CPT 20.6µM (no result: ATXN2 expr inh)
O=C(NN1C(=O)/C(=C\c2cccnc2)SC1=S)C(c1ccccc1)c1ccccc1	TDP1 cell CPT inconclusive, DT40 TDP1 no CPT 25.9µM
CCCCNC(=S)NNC(=O)c1cc(-c2ccncc2)nc2ccccc12	none
Cc1ccc(-c2cc(C(=O)NCCCN3CCOCC3)c3ccccc3n2)cc1	DT40 TDP1 no CPT inconclusive
CC1CCC(NC(=O)c2cc3ccccc3cc2O)CC1 (stereo not drawn)	TDP1 cell CPT inconclusive, TGFb inhibitor inconclusive, DT40 TDP1 no CPT inconclusive
COc1ccc(C2CC(=O)c3cnc(N4CCN(Cc5ccccc5)CC4)nc3C2)cc1 (stereo not drawn)	TDP1 cell CPT inconclusive, DT40 TDP1 no CPT 23µM
CCOC(=O)c1c(Nc2ccc(F)cc2)nnc(-c2ccccc2)c1-c1ccccc1	TDP1 cell CPT 23.1µM, TGFb inhibitor inconclusive, DT40 TDP1 no CPT 18.4µM, ATXN2 expr inh inconclusive
CSc1nc2ccccc2n1Cc1c(Cl)cccc1Cl	TDP1 cell CPT inconclusive, DT40 TDP1 no CPT inconclusive
COc1ccc(CNS(=O)(=O)c2cnc(N)nc2)cc1	none (no result: S2 tox, ATXN2 expr inh)
COc1ccc(-c2nn3c(=O)cc(CN4CCN(C(=O)c5ccc(C(C)(C)C)cc5)CC4)nc3s2)cc1	TDP1 cell CPT 3.3µM, DT40 TDP1 no CPT 2.9µM
CCc1c(C2(O)CCCCC2)[nH]c2ccc(C(F)(F)F)cc12	TDP1 cell CPT 18µM, TGFb inhibitor 11µM, DT40 TDP1 no CPT inconclusive (no result: S2 tox)
CCCC1NC(=O)c2cccnc2-n2c1nc1cc(F)c(F)cc1c2=O (stereo not drawn)	S2 tox inconclusive, ATXN2 expr inh inconclusive
Oc1ccccc1CNc1cnc2ccccc2c1	TDP1 cell CPT 23µM, TGFb inhibitor inconclusive, DT40 TDP1 no CPT 23µM
COc1ccccc1C(=O)N(Cc1ccco1)Cc1ccccc1F	TDP1 cell CPT inconclusive, DT40 TDP1 no CPT 21µM (no result: S2 tox, ATXN2 expr inh)
CN(C)C(CNC(=O)c1cccc(S(=O)(=O)N2CCN(c3ccc(F)cc3)CC2)c1)c1ccccc1 (stereo not drawn)	TDP1 cell CPT 15µM, TGFb inhibitor inconclusive, DT40 TDP1 no CPT 9.2µM, ATXN2 expr inh inconclusive
COC(=O)c1cc(S(=O)(=O)NCCCc2ccco2)c[nH]1	TDP1 cell CPT inconclusive (no result: ATXN2 expr inh)
N#C/C(=C\c1cccc(F)c1)c1nc(-c2cc3ccccc3oc2=O)cs1	none
CC(OC(=O)/C=C/c1ccccc1)C(=O)Nc1cccc(C#N)c1 (stereo not drawn)	TDP1 cell CPT 16µM, DT40 TDP1 no CPT 16µM
CCOC(=O)c1c(C)[nH]c(C)c1C(=O)CSc1nc2ccccc2c(=O)n1-c1ccc(C)cc1	none
Clc1ccc(OCc2noc(-c3ccsc3)n2)c(Cl)c1	none
Cc1ccc(C2(C)NC(=O)N(CC(=O)Nc3ccc(Cl)c(S(=O)(=O)N4CCCCC4)c3)C2=O)cc1 (stereo not drawn)	TDP1 cell CPT inconclusive, TGFb inhibitor inconclusive, S2 tox inconclusive, DT40 TDP1 no CPT 18.4µM
CC(C)c1ccc(C(C)NC(=S)NC2CCCCC2)cc1 (stereo not drawn)	TDP1 cell CPT 18µM, TGFb inhibitor inconclusive, DT40 TDP1 no CPT 4.6µM
CNc1cncc(-c2cc(C)c(O)c(C)c2)n1	TDP1 cell CPT 4.1µM, DT40 TDP1 no CPT 6.5µM
COc1cccc(Cl)c1NC(=O)N1CCN(c2ccnc3cc(Cl)ccc23)CC1	TDP1 cell CPT inconclusive, TGFb inhibitor inconclusive, S2 tox inconclusive, DT40 TDP1 no CPT 23µM (no result: ATXN2 expr inh)
O=C1CC(c2ccc(F)cc2)Cc2nc(N3CCN(c4ccccc4)CC3)ncc21 (stereo not drawn)	TDP1 cell CPT inconclusive, DT40 TDP1 no CPT inconclusive
Cc1sc(-c2cc3ccccc3oc2=O)nc1-c1ccc(Cl)cc1	none
O=C(Nc1ccc(C(=O)N2CCOCC2)cc1)c1ccccc1	none
CN(C)CCN(C(=O)C1=COCCO1)c1nc2ccc(F)cc2s1	none
O=C(NCc1ccccc1)c1ccc(NC(=O)C2CCC2)cc1	none
NC(=NCCc1ccccc1)c1cccc([N+](=O)[O-])c1	none
Cc1cc(=O)c2c(C)ccc(C)c2[nH]1	TDP1 cell CPT inconclusive, DT40 TDP1 no CPT 9.2µM (no result: ATXN2 expr inh)
CCC12CN(C(=O)c3ccc(C)cc3)CC(CC)(CN(C(=O)c3ccc(C)cc3)C1)C2=O	DT40 TDP1 no CPT inconclusive
CCOc1ccc(NC(=O)CN(C)C(=O)C2CCN(C(=O)c3ccc(Cl)cc3)CC2)cc1OCC	none
